Bioassay records as filed in PubChem.
BRCA1 expr up = BRCA1 expression activation. MCF7-BRCA1-FFLuc reporter, luminescence, 48 h; response scale: scaled: vehicle 0%, 10 µM genistein 100%. Potency, µM (top dose mostly 46.1 µM), without a hit: at the top dose activation, hits mostly activators. 380,000 tested, 1.1% active; further: potency means the concentration at half of the fitted maximal effect; nearly all actives have a fitted effect of over 80% in size
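Reporter cells (MCF7, BRCA1 promoter-firefly luciferase) received library compounds across a concentration series for 48 h. End-point luminescence was measured and concentration-effect curves derived after normalization.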
IL-2 act = IL-2 activation. 360,000 tested, 0.065% active. AID 652025. IL-2 activation reporter assay, cell-based qHTS; stimulated with anti-CD3/CD4/CD28 beads; in transgenic mouse T cells. activation, % (series mostly up to about 46 µM); in the data active means activation above about 50%; inconclusive means mostly about 30% to 49%; further: 0% is about no effect
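Readout is EGFP and DsRed signal by fluorescent plate cytometry after 18 h at 37 degrees C. Transgenic mouse T cells (750/well) received compound for 60 min before bead stimulation (anti-CD3, anti-CD4, anti-CD28); memory T cells served as non-tolerant control.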
N370S GC mod = N370S glucocerebrosidase modulation, Gaucher chaperone candidate. P04062. N370S GC spleen homogenate, 4MU-glucoside fluorescence. Potency, µM (highest dose often 59.4 µM), without a hit: at the highest dose activity change, negative = inhibition, most hits filed as inhibitors. 330,000 tested, 0.092% active. AID 2101;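 further: potency means the concentration at half of the fitted maximal effect; 0% = full enzyme activity and -100% = no enzyme basal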
BCR signal inh = chronic active BCR signaling inhibition; ABC-DLBCL IkBa-CBG/CBR reporter, luminescence ratio, 4 h; Potency, µM (top dose mostly 46.1 µM), for the others: at the top dose activity change, negative = inhibition, usual class: inhibitors; 340,000 tested, 0.05% active; AID 493014; active means well fitted inhibition curve with a large enough effect in the signal ratio, with a control signal flat, not every such curve was filed as active; inconclusive means small, poorly fitted or top-dose-only effect, or effect the other way, or a change in a side signal; the % refers to the signal ratio;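 further: potency means the concentration at half of the fitted maximal effect; plate controls were basal doxycycline-induced cells for no effect and cells given 10 µM MG132 for full effect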
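TMD8 human ABC-DLBCL cells with doxycycline-inducible IκBα–green luciferase fusion and unfused red luciferase, in 0.5% FBS medium; compounds up to 46 uM, 4 h at 37C. Green/red luminescence ratio, filter-overlap corrected, fitted to concentration-response curves.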
Integrin act MD = integrin-mediated muscular dystrophy alleviation activation; alpha7betagal myoblasts, beta-gal FDG fluorescence, 48 h; Potency, µM (highest dose often 38.3 µM), for the others: at the highest dose activation, usual class: activators; 350,000 tested, 0.064% active; AID 624291;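 further: potency means the concentration at half of the fitted maximal effect; 100% = response of the positive control SU9516; nearly all actives have a fitted effect of over 60% in size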
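alpha7betagal+/- myoblasts (passage 13, 250/well) treated 48 h at 37C with compounds at 1:260 dilution of DMSO stock. Lysed, then beta-galactosidase activity read as FDG fluorescence (ex 480/em 540) after 30 min, with pre-read for autofluorescence.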
Nrf2 ARE act = activators of Nrf2 (ARE) signaling | AREc32 ARE-luciferase reporter (MCF7-derived line), luminescence, 24 h | Potency, µM (highest dose often 46.1 µM), for inactives: at the top dose activation, most hits filed as activators | 410,000 tested, 0.31% active; further: potency means the concentration at half of the fitted maximal effect; % of control where 0% means no effect; nearly all actives have a fitted effect of over 65% in size
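Each well held 1000 AREc32 cells, which were incubated with compound for 24 hr at 37 deg C after overnight attachment, and ARE reporter activity was quantified by firefly luciferase luminescence.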
* marks the source's active call; other numbers are inactive results; u = inconclusive; x = no result given; [ ] = remark or other dose. An excerpt weighted towards active compounds, which were near 1.4% of everything screened. Unless noted, the call rests on the fitted dose curve; in most records, active means well fitted curve in the direction sought with a large enough effect; inconclusive means small, poorly fitted or top-dose-only effect, or another doubt; inactive means no such curve, though single readings can be large; an effect the other way counts as inactive or inconclusive.

SMILES	BRCA1 expr up	IL-2 act	N370S GC mod	BCR signal inh	Integrin act MD	Nrf2 ARE act
COc1ccccc1-c1nn2c(-c3cc(C)[nH]n3)nnc2s1	10%	x	x	x	x	x
CCCCn1cnc2c(cnn2-c2ccc(Cl)cc2)c1=O	11µM*	1	10%	3%	-8%	2%
O=C(Nc1ccccc1)c1cnc2n(c1=O)CCS2	28%	0	u	10%	16%	3%
C/C(=N/NC(=O)c1ccccn1)c1c[nH]c2ccccc12	7.1µM*	0	-2%	u	u	13%
O=C(C1COc2ccccc2O1)N1CCc2ccccc21 (centres undefined)	11µM*	0	-6%	2%	4%	4%
CCOC(=O)c1ccc(Nc2nc(C)cc(C)n2)cc1	4%	1	0%	6%	15%	3%
O=C(Nc1ccccn1)c1ccc(Cl)c([N+](=O)[O-])c1	-17%	0	7%	13%	-48%	10µM*
CC(C)c1ccc(CNc2ncccn2)cc1	11µM*	1	-6%	6%	-16%	3%
O=C(NCc1cccc(Cl)c1)c1ccc(-c2cccnc2)c2ccoc12	48%	0	x	x	x	-1%[9.22 µM]
Clc1cc(Cl)c2nc(N3CCOCC3)sc2c1	11µM*	-3	7%	u	0%	4%
CCN(CC)c1nc(C#N)nc(N2CCOCC2)n1	-52%	x	x	x	x	x
O=C(COC(=O)c1ccccc1Oc1ccccc1)Nc1ccc(Br)cc1	0%	x	x	x	x	x
COc1ccc(S(=O)(=O)Nc2cc(-c3cn4cccc(C)c4n3)ccc2C)cc1C	x	x	x	x	x	7%
CC1CCC(NC(=S)NCCN(C)C)CC1 (centres undefined)	58%	-3	7%	-3%	0%	6%
COC(=O)CSc1nc(N)c(C#N)c(-c2ccco2)c1C#N	2%	-4	0%	u	8%	14µM*
COc1ccc(Cl)cc1C(=O)O/N=C(\N)c1ccncc1	-20%	-4	-1%	u	-3%	4µM*
COc1ccc(OCc2cc(C(=O)NCC3CCCCO3)no2)c(Cl)c1 (centres undefined)	13µM*	1	-3%	1%	-7%	1%
C=CCc1c(C)nc(-c2ccccc2)nc1N/N=C(\C)c1ccccc1	-11%	2	10µM*	u	28%	3%
Cc1ccc(C(=O)NCCCc2ccccc2)c(Cl)c1	u	-2	-5%	u	-17%	1%
Cn1c(=O)n(/N=C/c2ccccc2)c2ccccc21	-44%	-2	12%	u	-2%	11µM*
C=CCCC(=O)NC1CC(C)(C)Cc2c1cnn2-c1cccc(F)c1 (centres undefined)	0%	1	-23%	u	7%	0%
Cc1ccc(N/C(C(Cl)=C(Cl)Cl)=C(/Cl)[N+](=O)[O-])c(C)c1	-56%	-1	0%	-9%	-38%	22µM*
COc1cc(Cl)cc(CN2CCC(CCC(=O)NC3CC3)CC2)c1OC	13%	0	1%	2%	7.1µM*	0%
CNc1cc(-n2nc(C)cc2-c2ccccc2)ncn1	-12%	-2	5%	-5%	19%	0%
Fc1ccc(CSc2ncnc3c2ncn3C2CCCCO2)cc1 (centres undefined)	7.1µM*	-2	x	x	23%	5%
SMILES	BRCA1 expr up	IL-2 act	N370S GC mod	BCR signal inh	Integrin act MD	Nrf2 ARE act
COC(=O)c1ccccc1NC(=O)c1ncoc1-c1ccco1	-2%	x	x	x	x	1.1µM*
NC(=NCc1ccco1)NC(=O)c1ccc(Cl)cc1	11µM*	-1	3%	-5%	-16%	4%
COc1ccc(CCn2c(C)cc(C(=O)CN3C(=O)C(=O)N(C4CCCC4)C3=O)c2C)cc1OC	-8%	0	0%	-1%	-10%	3%
O=c1[nH]c(C2CCCN(S(=O)(=O)c3ccccc3)C2)nc2c1nnn2Cc1cccc(Cl)c1 (centres undefined)	-67%	0	-5%	u	4µM*	4%
Nc1c(C(=O)Nc2nccs2)sc2nc(-c3cccs3)cc(C(F)(F)F)c12	-49%	104*	x	u	-4%	15%
Cc1nc2ccc([N+](=O)[O-])cc2c(=O)n1Cc1ccc(F)cc1	-11%	-1	-2%	7%	2%	0%
O=C(CCC(=O)N1CCSc2ccccc21)NCc1ccccc1Cl	x	x	x	x	x	3%
CC1=C(C(=O)N2CCCCCC2)CC(CC(=O)NC2CCCC2)C(=O)N1Cc1ccc(F)cc1 (centres undefined)	-11%	0	x	x	x	0%
COCc1cc(=O)[nH]c(Nc2nc3ccc(C)cc3o2)n1	-22%	0	10%	u	-56%	13µM*
O=C(Nc1ccccn1)c1ccc(C(=O)Nc2ccccn2)cc1	36%	1	2%	1%	-3%	0%
N#Cc1ccccc1NC(=O)CSC1=Nc2ccccc2C2CC=NN12 (centres undefined)	-4%	-1	6%	20µM*	-7%	5%
Cc1[nH]c2ccccc2c1C(=O)COC(=O)c1ccccc1SCC(=O)N1CCCC1	2%	x	x	x	x	x
O=C(Nc1ccc2c(c1)OCCO2)c1cccc(S(=O)(=O)N2CCCCC2)c1	-28%	-3	-2%	14%	-21%	1%
CCc1ccc2nc(Nc3nc(COC)cc(=O)[nH]3)nc(C)c2c1	3%	0	6%	u	20%	0%
CCOc1ccc(NC(=O)CNC(=O)Cc2ccccc2)cc1	0%	-3	-7%	-2%	2%	0%
C=CCc1c(C)nc(SC)nc1Nc1ccccc1	-4%	-2	7%	u	4%	-1%
CCN(C(=O)COC(=O)c1cccnc1Nc1cccc(C(F)(F)F)c1)C1CCS(=O)(=O)C1 (centres undefined)	-44%	0	1%	u	3%	11µM*
CCOc1cccc2c1OC(c1cc(OC)c(OC)c(OC)c1)N1N=C(c3ccc(C)o3)CC21 (centres undefined)	40%	1	-13%	8%	-43%	13µM*
C=CCSc1ncc(-c2ccccc2)cn1	80%	2	10%	-5%	36%	3%
O=C(Cc1cccs1)N/N=C/c1ccccc1	45%	-2	5%	-16%	18%	0%
O=C(NC(=S)Nc1ccc2nc[nH]c2c1)c1ccccc1	4µM*	-1	-7%	u	-22%	0%
CN(C)c1cc(F)c(C=O)cc1F	12%	x	x	x	x	x
Cc1ccc(NC(=O)Nc2nnc([C@H]3C[C@H](O)[C@@H](CO)O3)s2)cc1	83%	2	x	x	x	5%
COc1ccc(-c2nc3sc(CCNC(=O)c4ccccc4C)c(C)n3n2)cc1	29%	x	x	4%	x	0%
CCNc1c([N+](=O)[O-])c(=O)n(CC)c2ccccc12	-20%	0	-9%	-13%	-49%	0%
